# Screens deposited in PubChem by National Center for Advancing Translational Sciences (NCATS).
# TRPML1 inh: inhibitors of human TRPML1 channel. TRPML1-inducible cells, Ca2+ dye fluorescence, FDSS; hits give low values; inhibition of EC80 agonist-evoked calcium signal. hit rate 0.02% among 390,000. Q9GZU1. activity change, negative = inhibition, % (no concentration beside the values); in the data active means activity change below about -50%; inconclusive means between about -30% and that limit;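 further: stimulus is agonist 54-4 at its EC80 concentration; on the % scale 0 is the no-effect control and ±100 the full control effect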
#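 Tet-induced TRPML1-DL cells loaded with Ca8 no-wash calcium dye were read kinetically on FDSS. Compound addition was followed by EC80 agonist 54-4 (4 uM final); inhibition was read over 110 s.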
# TRPML1 ag: activates the human TRPML1 channel; Q9GZU1; TRPML1-expressing cells, Ca2+ dye fluorescence, FDSS; activation, % (concentration not given with the values); hit rate 0.12% among 410,000; AID 624414; in the data active means activation above about 50%; inconclusive means mostly about 30% to 49%; further: 0% is about no effect
#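 Tetracycline-induced TRPML1-DL cells are seeded and incubated overnight before loading with a no-wash Ca2+ dye and quencher. Agonist activity is taken from the 110 s fluorescence read following compound pin-transfer on an FDSS, before EC80 54-4 challenge.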
# TRPV1 ag: agonists of human vanilloid receptor 1 (TRPV1). hit rate 0.19% among 320,000. activation, % at 8.33 µM. TRPV1-expressing cells, Fluo-8 calcium influx, agonist mode. Q8NER1; in the data active means activation above about 80%; inconclusive means between about 30% and that limit; further: 0% is about no effect
# Target sequence (Q8NER1 whole entry, looked up): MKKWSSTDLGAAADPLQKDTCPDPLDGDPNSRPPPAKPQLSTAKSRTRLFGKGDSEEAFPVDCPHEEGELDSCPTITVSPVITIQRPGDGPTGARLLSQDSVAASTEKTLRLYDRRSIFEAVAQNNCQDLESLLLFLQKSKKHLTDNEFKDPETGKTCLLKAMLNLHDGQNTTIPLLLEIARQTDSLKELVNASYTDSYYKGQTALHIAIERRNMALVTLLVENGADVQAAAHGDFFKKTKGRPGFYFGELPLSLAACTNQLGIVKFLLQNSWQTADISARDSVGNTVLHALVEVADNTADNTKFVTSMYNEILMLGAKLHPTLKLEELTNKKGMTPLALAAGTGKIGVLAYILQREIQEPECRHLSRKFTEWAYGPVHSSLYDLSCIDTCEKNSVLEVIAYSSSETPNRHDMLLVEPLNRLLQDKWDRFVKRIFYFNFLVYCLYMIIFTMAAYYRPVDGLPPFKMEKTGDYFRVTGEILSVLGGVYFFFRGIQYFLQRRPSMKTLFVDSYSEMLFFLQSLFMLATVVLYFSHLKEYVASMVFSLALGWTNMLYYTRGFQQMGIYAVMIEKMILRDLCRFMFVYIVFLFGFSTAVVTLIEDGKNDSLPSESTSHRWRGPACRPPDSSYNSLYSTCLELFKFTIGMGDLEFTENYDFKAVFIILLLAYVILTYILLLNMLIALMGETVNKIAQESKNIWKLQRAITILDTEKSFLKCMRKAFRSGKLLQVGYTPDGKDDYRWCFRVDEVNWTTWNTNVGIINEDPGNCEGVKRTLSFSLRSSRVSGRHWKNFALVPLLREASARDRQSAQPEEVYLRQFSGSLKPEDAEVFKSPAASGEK
#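 TRPV1-expressing cells were cultured overnight at 35.5C and loaded with Fluo-8 calcium dye for 40 to 90 min at room temperature. After a 10 s baseline, compound was added and calcium influx was read kinetically for 3 min (ex 480/em 520 nm).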
# TRPV1 potentiator: potentiators of human vanilloid receptor 1 (TRPV1); Q8NER1; AID 540277; TRPV1-expressing cells, Fluo-8 calcium influx, capsaicin EC20 potentiation; potentiation, % at 8.33 µM; hit rate 0.02% among 320,000; in the data active means potentiation above about 80%; inconclusive means between about 30% and that limit; further: 0% is about no effect
#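 Fluo-8 calcium influx in TRPV1-expressing cells, kinetic read (ex 480/em 520 nm). Compound added and read 3 min for agonist activity, followed by capsaicin at EC20 final and 2 min further read for enhancement.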
# Numbers without * were called inactive; ? = inconclusive; · = no result shown. Most compounds without a hit are left out; they make up all but 0.31% or so of the library.
SMILES,TRPML1 inh,TRPML1 ag,TRPV1 ag,TRPV1 potentiator
O=C(Nc1ccc(Cc2ccc(NC(=O)N3CCOCC3)cc2)cc1)N1CCOCC1,10,0,1,-2
Cc1ccccc1N(CC(=O)NC1CCCC1)C(=O)c1oc(C(C)(C)C)cc1C,-16,70*,-4,-23
CN1N/C(=C\c2ccccc2)N=C2C(=O)N(C)C(=O)N=C21,·,0,·,·
Cc1nc(Nc2ccc3c(c2)OCCO3)c2oc3ccccc3c2n1,7,-1,82*,-3
CCNc1nc(C)nc2c1oc1ccccc12,27,0,?,-11
CC(=O)/C=C/c1ccc2c(c1)S(=O)(=O)N(C1CCCC1)[C@H]2CC(C)=O,·,0,·,·
O=C1NNC(c2ccccc2)=N/C1=C\c1ccco1,-11,0,1,9
O=C(NNC(=O)c1csc(-c2ccccc2)n1)c1ccccc1,13,0,·,·
CCCOc1ccc(C(=O)NNC(=S)NC(=O)c2cccs2)cc1,-7,53*,10,4
CCCCSCCCNC(=O)Nc1cccc(OC)c1,-3,1,83*,-8
O=C(Nc1cccc(-n2cnnn2)c1)c1cc(Cl)nc(Cl)c1,31,0,?,-23
Cc1ccc(/C=C/C(=O)N2CCCC(C)C2)cc1 (configuration not stated),17,1,?,-6
O=C(Nc1ccc(Cl)cc1)c1ccc2snnc2c1,-4,-1,88*,-15
COc1ccc(OC)c(Nc2ncc3c(n2)CCN(Cc2cc(OC)c(OC)c(OC)c2)C3)c1,15,1,·,·
CCN(CC)c1ccc2cc(-c3nnc(-c4ccncc4)o3)c(=O)oc2c1,?,116*,107*,?
COc1ccc(NS(=O)(=O)c2cc(NC(=O)c3cnc(C)cn3)ccc2N2CCCCC2)cc1,45,0,90*,-3
Cc1cc(N2CCCCC2)nc(N)n1,-10,56*,18,-9
Cc1cc(N(C)C)cc(C)c1/C=C/c1cc[n+](C)c2ccccc12,·,0,·,·
CCCCCCCC(=O)N/N=C(\C)c1ccc(O)cc1O,-11,57*,5,0
CCOCCCn1c(=S)[nH]c2cc(C(=O)NCCCN(CC)CC)ccc2c1=O,2,-1,4,105*
COc1ccc(CNc2ncnc3nc[nH]c23)cc1,·,0,·,·
O=C(C[C@H]1C(=O)N(C2CCCCC2)C[C@@H]1Cc1ccccc1)Nc1ccccc1,-14,0,85*,10
CC(C)Oc1ccc(NC(=O)c2ccncc2)cc1,-10,0,86*,-19
CS(=O)(=O)N1CCc2cc(C(=O)Nc3ccc(Cl)cc3)ccc21,-17,0,84*,-9
CCOC(=O)CC1C(=O)NCCN1c1nc2ccc(C)cn2c(=O)c1/C=C1\SC(=S)N(C(C)CC)C1=O (configuration not stated),·,·,139*,-5
SMILES,TRPML1 inh,TRPML1 ag,TRPV1 ag,TRPV1 potentiator
CCC(Sc1nc2c(sc3ccccc32)c(=O)n1CCc1ccc(OC)c(OC)c1)C(=O)N(CC)CC (configuration not stated),65,0,·,·
Clc1ccccc1CN(Cc1ccccc1)C(c1cccs1)c1nnnn1C1CCCC1 (configuration not stated),16,0,28,1
CC(C)(C)n1ncc2c(=O)n(Cc3ccc(Cl)c(SC(F)(F)F)c3)cnc21,63,2,·,·
CCOC(=O)c1[nH]c(C)c(C(=O)NCc2ccc(C)cc2)c1C,6,0,19,7
Fc1ccccc1CNC(=S)NCc1ccc(Cl)cc1,23,0,84*,9
O=C1c2cccc3c(N4CCCCC4)ccc(c23)C(=O)N1c1ccccc1O,-9,58*,?,0
COc1ccccc1CNC(=O)CCCCn1c(=O)c2ccccc2n(CC(=O)Nc2cccc(Cl)c2)c1=O,4,0,·,·
CN1CCCc2cc(/C=C/c3ccnc4ccccc34)ccc21,·,52*,·,·
Cn1nc(-c2ccc(F)cc2)nc2c(=O)n(C)c(=O)nc1-2,·,0,·,·
CN(C)c1ccc(/C=C2/C[N+](C)(C)C/C(=C/c3ccc(N(C)C)cc3)C2=O)cc1,-6,2,·,·
C1=C/C(=C2/C=Cc3ccccc32)c2ccccc2N1,·,-1,·,·
O=C1c2cccnc2C(=O)N1C1CCCCC1,-11,1,-1,13
CSc1ccc(C2c3c(-c4ccccc4O)n[nH]c3C(=O)N2Cc2ccncc2)cc1 (configuration not stated),4,1,·,·
COc1ccc(NS(=O)(=O)c2cc(NC(=O)c3cnc(C)cn3)ccc2N2CCCC2)cc1,-12,0,?,-26
CCCCn1c(=O)[nH]c2nc3cc(N)ccc3nc2c1=O,-21,74*,?,-32
COc1ccccc1Nc1ncnc2c1cnn2-c1cccc(C)c1,0,0,85*,5
CN(C)c1ccc(/C=C/c2ccnc3ccc(Br)cc23)cc1,·,54*,·,·
C=CCn1c(=O)[nH]c2nc3cc(N=CN(C)C)c(C)cc3nc2c1=O,-3,25,27,-6
CC[C@@H]1CCC[C@@H](O)[C@@H](C)C(=O)O[C@H](C)[C@@H](C)C/C=C(C)/C(OC)=C\C(=O)N(C)C([C@@H](C)CC)C(=O)N(C)[C@@H](C(C)C)C(=O)N(C)[C@@H](COC)C(=O)N2CCC[C@H]2C(=O)N(C)[C@@H](C(C)C)C(=O)N2CCC[C@H]2C(=O)O1 (some centres not stated),·,51*,·,·
O=C(C[C@H]1C(=O)N(Cc2ccccc2)C[C@@H]1Cc1ccccc1)Nc1ccccc1,4,0,?,6
Cc1cccc(Cn2nnc3ccccc32)c1O,-6,-1,16,17
CCC(C)c1ccc(NC(=O)c2ccco2)cc1 (configuration not stated),·,·,82*,6
COCCNC(=O)c1sc2ncccc2c1-n1c(C)ccc1C,19,1,·,·
CCCCCCC[n+]1ccc(/C=C/c2c(C)[nH]c3ccccc23)c2ccccc21,·,3,·,·
COC(=O)c1cccc(NC(=O)Nc2ccc(Cl)c(Cl)c2)c1,27,0,3,-35
SMILES,TRPML1 inh,TRPML1 ag,TRPV1 ag,TRPV1 potentiator
COc1ccc(OC)c(NC(=O)C(Sc2ccccc2)c2ccccc2)c1 (configuration not stated),-52*,3,-1,-6
CSCc1ccc(C(=O)N2CCCC(Nc3ccc4c(c3)OCCO4)C2)o1 (configuration not stated),-29,-1,91*,-6
O=C(Nc1ccc2c(c1)OCCO2)c1cc2ccccc2o1,33,-1,81*,-17
CCN(CC)c1ccc(NC(=O)c2ccc3c(c2)OCO3)cc1,1,1,83*,-11
Cc1ccc2c(c1C)-c1c(ccc(C)c1C)C(=O)C2=O,-9,13,·,·
CC(C)c1ccc(NCCC(=O)c2cccs2)cc1,-22,0,90*,0
